# Results as given in PubChem BioAssay (EPA / NIEHS).
# Records with an inconclusive call do not appear. The source made the active and inactive calls. The calls were made as follows: active = hit-call score of the fitted dose curve at least 0.9, where 1 is the maximum; inconclusive = response in the unintended direction; inactive = score below 0.9.
# Key:
# [1] = TOX21_p53_BLA_p3_viability: Viability Assessment in the Tox21 HCT-116 p53 Agonism Beta-lactamase Assay, Phase 3 (AID 2283593);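 also: cells exposed to compound for 16 h before reading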
# How it was run: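 HCT-116 cells (4000/well) rested 5 h at 37C, then got DMSO compounds by pin tool (217-fold dilution) for 16 h at 37C, 5% CO2. After the bla read, CellTiter-Glo was added and luminescence read at 30 min, room temperature.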
# [2] = target: Cellular tumor antigen p53 (Homo sapiens) (UniProt P04637); experiment: TOX21_p53_BLA_p2_ratio: Tox21 HCT-116 p53 Agonism Beta-lactamase Assay, Ratio, Phase 2 (AID 2283592)
# Chain of Cellular tumor antigen p53 (Homo sapiens) (P04637 whole entry, looked up): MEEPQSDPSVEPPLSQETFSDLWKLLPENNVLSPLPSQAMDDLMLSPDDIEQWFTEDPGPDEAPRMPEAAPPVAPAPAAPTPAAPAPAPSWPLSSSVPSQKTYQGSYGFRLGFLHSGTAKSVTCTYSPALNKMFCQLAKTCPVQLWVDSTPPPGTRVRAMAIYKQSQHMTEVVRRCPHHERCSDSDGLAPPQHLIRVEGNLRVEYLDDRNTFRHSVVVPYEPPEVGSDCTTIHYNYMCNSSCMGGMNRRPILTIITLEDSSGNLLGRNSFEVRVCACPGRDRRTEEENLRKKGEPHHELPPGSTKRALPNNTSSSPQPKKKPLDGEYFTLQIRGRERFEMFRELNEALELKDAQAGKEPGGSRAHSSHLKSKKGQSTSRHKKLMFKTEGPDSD
# How it was run: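 Readout: blue/green (460/530 nm) FRET emission ratio after 2 h CCF4-AM loading at room temperature, excitation 405 nm. HCT116 p53 bla cells, 16 h compound exposure at 37C, 5% CO2; agonist direction fitted against DMSO baseline.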
# [3] = TOX21_p53_BLA_p5_viability: Viability Assessment in the Tox21 HCT-116 p53 Agonism Beta-lactamase Assay, Phase 5 (AID 2283600)
# How it was run: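 ATP luminescence (CellTiter-Glo, 30 min, RT) served as the viability read-out, with loss of signal indicating cytotoxicity. Compounds in DMSO were pinned at a 217-fold dilution onto 4000 cells/well and incubated 16 h, 37C.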
# [4] = target: Cellular tumor antigen p53 (Homo sapiens) (UniProt P04637); experiment: TOX21_p53_BLA_p4_ratio: Tox21 HCT-116 p53 Agonism Beta-lactamase Assay, Ratio, Phase 4 (AID 2283601)
# How it was run: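 HCT116 cells carrying an inducible beta-lactamase reporter were plated at 4000 cells/well, rested 5 h, then exposed to compounds in DMSO (217-fold dilution) for 16 h at 37C. CCF4-AM substrate was loaded 2 h at room temperature; 460/530 nm emission ratio scored gain-of-signal versus DMSO.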
# [5] = target: Cellular tumor antigen p53 (Homo sapiens) (UniProt P04637); experiment: TOX21_p53_BLA_p3_ratio: Tox21 HCT-116 p53 Agonism Beta-lactamase Assay, Ratio, Phase 3 (AID 2283596)
# How it was run: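 Cells were seeded at 4000/well, rested 5 h at 37C, then dosed with DMSO compound solutions (217-fold dilution) for 16 h. CCF4-AM substrate was loaded for 2 h at room temperature, and the 460/530 nm emission ratio was fitted for gain of signal versus DMSO.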
# [6] = TOX21_p53_BLA_p4_viability: Viability Assessment in the Tox21 HCT-116 p53 Agonism Beta-lactamase Assay, Phase 4 (AID 2283597);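 also: hits lower the luminescence signal meaning cytotoxicity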
# How it was run: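 ATP content by CellTiter-Glo luminescence, 30 min RT, read after the beta-lactamase ratio step. Cells: HCT116, 4000/well, compound added after 5 h, exposure 16 h at 37C. Signal loss = reduced viability.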
# [7] = target: Cellular tumor antigen p53 (Homo sapiens) (UniProt P04637); experiment: TOX21_p53_BLA_p5_ratio: Tox21 HCT-116 p53 Agonism Beta-lactamase Assay, Ratio, Phase 5 (AID 2283599)
# How it was run: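 HCT-116 cells carrying a p53-inducible beta-lactamase reporter were seeded at 4000 cells/well and dosed after 5 h with compound in DMSO (217-fold dilution). After 16 h at 37C, CCF4-AM substrate was added for 2 h, and the 460/530 nm emission ratio was scored as gain-of-signal versus DMSO.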
# [8] = target: Thyroid hormone receptor alpha (Rattus norvegicus) + Thyroid hormone receptor beta (Rattus norvegicus) (UniProt P18113+P63059); experiment: TOX21_TR_LUC_GH3_Antagonist_Followup: Tox21 GH3 Thyroid Hormone Receptor Antagonism Luciferase Follow-Up Assay (AID 2283942)
# How it was run: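 In a GH3 luciferase reporter line, test chemicals spanning 92 uM to 5nM final are co-incubated 24 h with 1.0 nM T3. Activity is expressed as relative luminescence units and analysed relative to DMSO.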
# THRA (gene 7067) = THRA (gene 7067) (UniProt P10827); experiment: TOX21_TRA_COA_Antagonist_Followup_ratio: Tox21 Thyroid Hormone Receptor alpha Antagonism through Coactivator Recruitment Follow-Up Assay, Ratio (AID 2283953)
# Chain of THRA (gene 7067) (P10827 whole entry, looked up, the tested form may be a part): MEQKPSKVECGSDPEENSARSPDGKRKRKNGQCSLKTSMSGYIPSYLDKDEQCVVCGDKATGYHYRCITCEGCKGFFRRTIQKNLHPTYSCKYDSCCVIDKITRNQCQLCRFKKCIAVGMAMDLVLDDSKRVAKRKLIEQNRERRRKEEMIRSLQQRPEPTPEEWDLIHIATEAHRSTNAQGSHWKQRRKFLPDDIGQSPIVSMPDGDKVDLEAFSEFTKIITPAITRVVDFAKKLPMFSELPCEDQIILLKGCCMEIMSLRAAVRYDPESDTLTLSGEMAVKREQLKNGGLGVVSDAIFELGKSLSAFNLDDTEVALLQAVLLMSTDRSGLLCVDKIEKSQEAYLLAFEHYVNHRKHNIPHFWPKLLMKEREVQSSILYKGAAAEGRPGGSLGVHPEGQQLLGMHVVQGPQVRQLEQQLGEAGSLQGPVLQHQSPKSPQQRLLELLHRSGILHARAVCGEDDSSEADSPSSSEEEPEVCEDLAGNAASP
# How it was run: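 We measured antagonism of T3-type coactivator recruitment using a TR-FRET ratio (emission 520 and 495 nm) between a Tb-labelled anti-GST antibody on TRα LBD (2.5 nM) and SRC-2 peptide (200 nM). Activity was scaled between DMSO and T3 wells.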
# THRB (gene 7068) [9] = target: THRB (gene 7068) (UniProt P10828); experiment: TOX21_TRB_BLA_Antagonist_Followup_ratio: Tox21 Thyroid Hormone Receptor beta Antagonism Beta-lactamase (BLA) Follow-Up Assay, Ratio (AID 2283958)
# Chain of THRB (gene 7068) (P10828 whole entry, looked up, the tested form may be a part): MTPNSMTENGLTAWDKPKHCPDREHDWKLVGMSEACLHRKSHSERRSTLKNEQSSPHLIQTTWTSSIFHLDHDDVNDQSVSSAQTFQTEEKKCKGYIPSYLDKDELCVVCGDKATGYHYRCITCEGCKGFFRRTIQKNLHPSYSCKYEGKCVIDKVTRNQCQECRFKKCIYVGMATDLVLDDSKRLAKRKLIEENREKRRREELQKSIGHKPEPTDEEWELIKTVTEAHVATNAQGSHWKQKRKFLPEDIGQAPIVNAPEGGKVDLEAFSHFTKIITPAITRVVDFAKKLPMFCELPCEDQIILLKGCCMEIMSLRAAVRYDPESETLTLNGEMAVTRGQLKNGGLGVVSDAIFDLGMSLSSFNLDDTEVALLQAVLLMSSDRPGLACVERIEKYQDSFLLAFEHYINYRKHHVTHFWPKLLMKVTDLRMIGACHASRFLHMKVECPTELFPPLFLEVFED
# How it was run: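 Read-out: blue/green (460:530 nm) ratio of cleaved to uncleaved CCF4-AM after 2 h at room temperature, fitted against DMSO baseline. HEK293T UAS-bla cells carrying GAL4-human TRβ LBD were exposed 18 h, 37C/5% CO2.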
# [10] = TOX21_TRB_BLA_Antagonist_Followup_viability: Viability Assessment in the Tox21 Thyroid Hormone Receptor beta Antagonism Beta-lactamase (BLA) Follow-Up Assay (AID 2283961)
# How it was run: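 Viability read as CellTiter-Glo ATP luminescence (loss of signal = cytotoxicity) in the same plates as the TRβ-bla readout. TRβ-LBD/GAL4 UAS-bla HEK293T cells were exposed to compounds, 11 concentrations in triplicate, for 18 h at 37C/5% CO2.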
# THRB (gene 7068) [11] = target: THRB (gene 7068) (UniProt P10828); experiment: TOX21_TRB_COA_Antagonist_Followup_ratio: Tox21 Thyroid Hormone Receptor beta Antagonism through Coactivator Recruitment Follow-Up Assay, Ratio (AID 2283967)
# How it was run: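 Coactivator (SRC-2) recruitment to purified GST-TRβ ligand-binding domain is monitored by terbium-to-fluorescein energy transfer, emission ratio 520:495 nm. DMSO wells define 0% and T3 wells 100% activity.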
# [12] = target: Retinoic acid receptor RXR-alpha (Homo sapiens) (UniProt P19793); experiment: TOX21_TR_RXR_BLA_Antagonist_Followup_ratio: Tox21 Thyroid Hormone Receptor beta Retinoid X Receptor alpha (RXRa) Antagonism Beta-lactamase (BLA) Follow-Up Assay, Ratio (AID 2283972)
# Chain of Retinoic acid receptor RXR-alpha (Homo sapiens) (P19793 whole entry, looked up, the tested form may be a part): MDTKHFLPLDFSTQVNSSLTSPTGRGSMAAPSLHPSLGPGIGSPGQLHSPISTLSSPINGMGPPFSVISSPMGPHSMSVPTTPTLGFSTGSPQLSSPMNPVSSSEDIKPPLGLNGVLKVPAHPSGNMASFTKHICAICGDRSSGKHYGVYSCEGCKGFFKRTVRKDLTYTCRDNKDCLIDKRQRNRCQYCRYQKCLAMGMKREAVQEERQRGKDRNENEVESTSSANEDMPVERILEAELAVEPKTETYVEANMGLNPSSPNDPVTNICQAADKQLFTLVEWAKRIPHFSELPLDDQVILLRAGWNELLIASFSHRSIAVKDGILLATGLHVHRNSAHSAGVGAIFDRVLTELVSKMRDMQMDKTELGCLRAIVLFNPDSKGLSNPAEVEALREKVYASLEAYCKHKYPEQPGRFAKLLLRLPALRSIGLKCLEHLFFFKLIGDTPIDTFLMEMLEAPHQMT
# How it was run: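 Beta-lactamase reporter readout as cleaved/uncleaved substrate ratio (460:530 nm) after 2 h substrate loading at room temperature. GAL4-RXRa bla HEK293T cells were exposed 16 h at 37C to 11-point compound series; loss of signal scored against DMSO baseline.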
# [13] = TOX21_TR_RXR_BLA_Antagonist_Followup_viability: Viability Assessment in the Tox21 Thyroid Hormone Receptor beta Retinoid X Receptor alpha (RXRa) Antagonism Beta-lactamase (BLA) Follow-Up Assay (AID 2283979)
# How it was run: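 RXRa-UAS-bla HEK293T cells seeded 2,500/well in phenol red-free DMEM with 2% charcoal-stripped FBS, attached 5 h, then exposed to compounds at 11 concentrations in triplicate for 16 h at 37C/5% CO2. Viability read by CellTiter-Glo ATP luminescence; bidirectional fit versus DMSO.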
structure (smiles),measurement,setting,value
O=[N+]([O-])c1cc([N+](=O)[O-])c2ccc(S(=O)(=O)O)cc2c1O,outcome,[1],inactive
CCCN(CCC)C(=O)C(CCC(=O)O)NC(=O)c1ccccc1 (centres undefined),outcome,[2],inactive
same,outcome,[3],inactive
same,outcome,[4],inactive
CC(=O)OCC(C)C,outcome,[1],inactive
same,outcome,[5],inactive
Nc1nc(NC2CC2)c2ncn([C@H]3C=C[C@@H](CO)C3)c2n1,outcome,[1],inactive
same,outcome,[5],inactive
same,outcome,[6],inactive
same,outcome,[7],inactive
same,outcome,[3],inactive
CN1CCC(=C2c3ccccc3CC(=O)c3sccc32)CC1,outcome,[2],inactive
same,outcome,[4],inactive
CCCC(C)CO (centres undefined),outcome,[2],inactive
same,outcome,[4],inactive
CCOC(=O)C(Br)c1ccccc1 (centres undefined),outcome,[2],inactive
same,outcome,[4],inactive
Cc1cc([N+](=O)[O-])ccc1N,outcome,[1],inactive
same,outcome,[5],inactive
same,outcome,[6],inactive
same,outcome,[7],inactive
C[C@@H](O)[C@H]1C(=O)N2C(C(=O)O)=C([C@H]3CCCO3)S[C@H]12,outcome,[2],inactive
same,outcome,[3],inactive
same,outcome,[4],inactive
CC[C@@H](N)CO,outcome,[1],inactive
same,outcome,[5],inactive
same,outcome,[6],inactive
O=Cc1ccc(C(=O)O)cc1,outcome,[2],inactive
same,outcome,[3],inactive
same,outcome,[4],inactive
c1cnc2cc3c(cc2n1)C1CNCC3C1,outcome,[2],inactive
same,outcome,[4],inactive
C[C@](N)(Cc1ccc(O)cc1)C(=O)O,outcome,[1],inactive
same,outcome,[5],inactive
same,outcome,[6],inactive
same,outcome,[7],inactive
Cc1cccc(C)c1NC(=O)CN1CCCCCC1,outcome,[2],inactive
same,outcome,[3],inactive
same,outcome,[4],inactive
CCCOC(C)=O,outcome,[1],inactive
same,outcome,[5],inactive
same,outcome,[6],inactive
same,outcome,[7],inactive
same,outcome,[3],inactive
CC(C)(C)CC(C)(C)c1ccc(Nc2ccc(C(C)(C)CC(C)(C)C)cc2)cc1,outcome,[1],inactive
CS(=O)(=O)CCNCc1ccc(-c2ccc3ncnc(Nc4ccc(OCc5cccc(F)c5)c(Cl)c4)c3c2)o1,outcome,[1],inactive
COc1ccc(C2CNC(=O)C2)cc1OC1CCCC1 (centres undefined),outcome,[1],inactive
CC(C)(CCC(=O)O)C(=O)O,outcome,[2],inactive
same,outcome,[3],inactive
same,outcome,[4],inactive
COc1cc(Cl)ccc1Cl,outcome,[1],inactive
same,outcome,[5],inactive
same,outcome,[6],inactive
O=C(O)c1cc2cc(Cc3cccnc3)ccc2o1,outcome,[2],inactive
same,outcome,[3],inactive
same,outcome,[4],inactive
Cc1ccc(Cl)cc1Cl,outcome,[1],inactive
same,outcome,[5],inactive
NC(=O)C1(N2CCCCC2)CCN(CCCC(=O)c2ccc(F)cc2)CC1,AC50,[1],36.2 µM (active)
same,outcome,[5],inactive
same,outcome,[6],inactive
same,outcome,[7],inactive
O=C(O)CC/C=C\CC[C@@H]1[C@@H](N2CCCCC2)[C@@H](O)C[C@@H]1OCc1ccc(-c2ccccc2)cc1,outcome,[1],inactive
same,outcome,[5],inactive
CC1(C)CC(O)CC(C)(C)N1,outcome,[2],inactive
same,outcome,[4],inactive
CC1(c2ccccc2)OC(C(=O)O)=CC1=O (centres undefined),outcome,[2],inactive
same,outcome,[4],inactive
C=CC(=O)OCCOCCOCCOCCOC(=O)C=C,outcome,[2],inactive
same,outcome,[4],inactive
CNS(=O)(=O)Cc1ccc2[nH]cc(CCN(C)C)c2c1,outcome,[1],inactive
same,outcome,[5],inactive
same,outcome,[6],inactive
same,outcome,[7],inactive
same,outcome,[3],inactive
C=C(C)C(=O)OCCCCCCCC(C)C,outcome,[1],inactive
same,outcome,[5],inactive
same,outcome,[6],inactive
same,outcome,[7],inactive
same,outcome,[3],inactive
CC(C)(C)NCC(O)COc1cccc2c1CCC(=O)N2 (centres undefined),outcome,[2],inactive
same,outcome,[4],inactive
CN1CCCC(CC2c3ccccc3Sc3ccccc32)C1 (centres undefined),AC50,[8],15.5 µM (active)
same,outcome,THRA (gene 7067),inactive
same,outcome,THRB (gene 7068) [9],inactive
same,AC50,[10],8.56 µM (active)
same,outcome,THRB (gene 7068) [11],inactive
same,outcome,[12],inactive
same,outcome,[13],inactive
CS(=O)(=O)O,outcome,[1],inactive
same,outcome,[6],inactive
same,outcome,[7],inactive
CCC=C1OC(=O)c2ccccc21,outcome,[1],inactive
same,outcome,[6],inactive
same,outcome,[7],inactive
same,outcome,[3],inactive
same,outcome,[4],inactive
CCCCCCCCCCCCCC=O,outcome,[1],inactive
same,outcome,[7],inactive
same,outcome,[3],inactive
CN=C(NC#N)Nc1ccc(C2=NNC(=O)CC2C)cc1 (centres undefined),outcome,[1],inactive
same,outcome,[5],inactive
same,outcome,[4],inactive
C=CC(=O)NC(C)C,outcome,[1],inactive
same,outcome,[6],inactive
same,outcome,[4],inactive
C/C=C(/CC[C@@H](C)[C@H]1CC[C@H]2C3=CC[C@H]4[C@H](C)[C@@H](O)CC[C@]4(C)[C@H]3CC[C@]12C)C(C)C,outcome,[1],inactive
same,outcome,[6],inactive
same,outcome,[3],inactive
